Records with an inconclusive call do not appear. Calls of active or inactive are those of the source. The calls were made as follows, unless noted: active = hit-call score of the fitted dose curve at least 0.9, where 1 is the maximum; inactive = score below 0.9.
How the values were obtained:
[1] = ATG_NFI_CIS: Attagene CIS-FACTORIAL HepG2 Assay for human Nuclear Factor I (NFI) (AID 2282989); settings: HepG2 cis-regulatory reporter, NFI response element transcription; actives raise or lower the signal
How it was run: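 Reporter transcription driven by endogenous transcription factors in HepG2 cells; 24 h treatment. Quantitation by labelled RT-PCR fragments on capillary electrophoresis, gain- or loss-of-signal relative to DMSO.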

[2] = biological target: Myc proto-oncogene protein (Homo sapiens) (UniProt P01106); experiment: ATG_Myc_CIS: Attagene CIS-FACTORIAL HepG2 Assay for human Myelocytomatosis (Myc) Proto-Oncogene Transcription Factor (AID 2282990); settings: HepG2, Attagene cis-reporter transcription factor activity; actives raise or lower the signal
Sequence of Myc proto-oncogene protein (Homo sapiens) (P01106 whole entry, looked up): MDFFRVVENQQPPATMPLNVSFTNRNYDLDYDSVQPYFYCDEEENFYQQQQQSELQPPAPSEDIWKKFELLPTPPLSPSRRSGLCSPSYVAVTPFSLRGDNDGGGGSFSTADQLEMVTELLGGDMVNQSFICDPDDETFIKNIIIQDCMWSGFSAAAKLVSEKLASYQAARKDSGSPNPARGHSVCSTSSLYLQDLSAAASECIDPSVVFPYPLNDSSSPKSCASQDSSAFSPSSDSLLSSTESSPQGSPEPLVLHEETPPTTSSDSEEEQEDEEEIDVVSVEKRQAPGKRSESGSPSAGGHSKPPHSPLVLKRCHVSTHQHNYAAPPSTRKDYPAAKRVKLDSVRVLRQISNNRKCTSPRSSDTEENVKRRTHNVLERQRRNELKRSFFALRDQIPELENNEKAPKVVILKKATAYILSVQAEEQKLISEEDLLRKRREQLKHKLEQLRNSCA
How it was run: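 HepG2, transient MRTU transfection (cis promoters, endogenous TFs); 24 h dosing; TriZol RNA → oligo(dT) RT → PCR → 6-FAM primer extension → HpaI cut → CE. Bidirectional fit vs DMSO.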

[3] = ATG_NF_kB_CIS: Attagene CIS-FACTORIAL HepG2 Assay for human Nuclear Factor Kappa B (NF-kB) (AID 2282991); settings: HepG2 Attagene cis-factorial NF-kB reporter mRNA; actives raise or lower the signal
How it was run: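 HepG2, transient multi-reporter transfection, cis promoter elements (endogenous TFs). 24 h exposure. Total RNA → RT → PCR → 6-FAM label → HpaI → CE. Gain/loss vs DMSO.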

[4] = ATG_NRF2_ARE_CIS: Attagene CIS-FACTORIAL HepG2 Assay for human Nuclear Factor Erythroid 2 Related Factor 2 (NFR2) response to Antioxidant Response Elements (ARE) (AID 2282992); settings: HepG2 Attagene ARE/NRF2 reporter, transcription factor activity; actives raise or lower the signal;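 as to AC50: reporter mRNA level measured by RT-PCR and capillary electrophoresis fluorescence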
How it was run: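 HepG2 cells transiently transfected with multiplexed cis-element reporter constructs, 24 h after chemical dosing; reporter mRNA quantified by RT-PCR, fluorescent primer extension, HpaI digestion and capillary electrophoresis. Bidirectional fit relative to DMSO.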

[5] = ATG_Oct_MLP_CIS: Attagene CIS-FACTORIAL HepG2 Assay for human Octamer-Binding Transcription Factor (Oct) (AID 2282993); settings: HepG2 Attagene cis-factorial Oct reporter, mRNA; actives raise or lower the signal
How it was run: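 Transfected HepG2 cells, 24 h treatment. Reporter mRNA quantified by RT-PCR–capillary electrophoresis; bidirectional fitting against DMSO.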

[6] = biological target: Cellular tumor antigen p53 (Homo sapiens) (UniProt P04637); experiment: ATG_p53_CIS: Attagene CIS-FACTORIAL HepG2 Assay for human p53 Transcription Factor (AID 2282994); settings: HepG2 p53 cis-element reporter, Attagene mRNA; actives raise or lower the signal
Sequence of Cellular tumor antigen p53 (Homo sapiens) (P04637 whole entry, looked up): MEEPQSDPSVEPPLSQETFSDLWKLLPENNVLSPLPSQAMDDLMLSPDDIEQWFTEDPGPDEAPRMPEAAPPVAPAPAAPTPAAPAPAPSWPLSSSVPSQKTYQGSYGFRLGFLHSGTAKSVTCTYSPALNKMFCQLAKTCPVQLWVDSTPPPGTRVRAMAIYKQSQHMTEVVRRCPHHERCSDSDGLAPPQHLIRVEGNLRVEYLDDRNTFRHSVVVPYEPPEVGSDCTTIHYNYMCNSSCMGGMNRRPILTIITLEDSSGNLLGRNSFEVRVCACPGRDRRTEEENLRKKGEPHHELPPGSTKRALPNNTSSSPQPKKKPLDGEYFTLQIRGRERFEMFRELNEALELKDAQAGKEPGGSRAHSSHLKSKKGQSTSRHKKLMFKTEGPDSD
How it was run: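 HepG2 cells transiently transfected with cis-regulated multiple reporter transcription units, dosed 24 h. Reporter mRNA measured by RT-PCR, 6-FAM primer extension, HpaI digestion and capillary electrophoresis; bidirectional fit relative to DMSO.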

[7] = BSK_3C_TissueFactor: BioMAP Diversity Plus: 3C Assay for Tissue Factor Biomarker Activity (AID 2282997); settings: BioMAP 3C HUVEC, tissue factor biomarker readout; actives raise or lower the signal
How it was run: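 Dosing of human umbilical vein endothelial cells preceded a 24 h incubation. Tissue Factor was then read by ELISA, with increases and decreases both scored relative to DMSO controls.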

[8] = BSK_3C_uPAR: BioMAP Diversity Plus: 3C Assay for Urokinase-type plasminogen activator receptor (uPAR) Biomarker Activity (AID 2282998); settings: BioMAP 3C HUVEC, uPAR biomarker ELISA; actives raise or lower the signal
How it was run: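 Readout: ELISA for surface uPAR. System: human umbilical vein endothelial primary cells, 24 h after chemical exposure. Analysis: bidirectional fit, DMSO baseline.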

[9] = BSK_3C_VCAM1: BioMAP Diversity Plus: 3C Assay for Vascular cell adhesion molecule 1 (VCAM1) Biomarker Activity (AID 2282999); settings: BioMAP 3C HUVEC, VCAM1 ELISA, cytokine-stimulated; actives raise or lower the signal
How it was run: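 Endothelial cells from human umbilical vein are treated with test chemical. At 24 h, VCAM-1 is measured by ELISA, and responses in either direction are fitted relative to DMSO.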

[10] = BSK_4H_Eotaxin3: BioMAP Diversity Plus: 4H Assay for Eotaxin 3 Biomarker Activity (AID 2283000); settings: primary human endothelial cells (HUVEC); actives raise or lower the signal;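 as to outcome: CCL26 protein level quantified by ELISA in parallel with SRB cytotoxicity check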
How it was run: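 Human umbilical vein endothelial cells (BSK_4H system) dosed with test chemical; Eotaxin-3 (CCL26) measured by ELISA 24 h after dosing. Bidirectional curve fitting relative to DMSO negative control as baseline.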

[11] = read-out: Intercellular Adhesion Molecule 1 (ICAM1), ICAM1 (gene 3383); experiment: BSK_3C_ICAM1: BioMAP Diversity Plus: 3C Assay for Intercellular Adhesion Molecule 1 (ICAM1) Biomarker Activity (AID 2283003); settings: primary human endothelial cells (HUVEC); actives raise or lower the signal
How it was run: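 ICAM-1 levels measured by ELISA after HUVEC cultures in the 3C system had been dosed for 24 h. Gain or loss of signal relative to DMSO was fitted in both directions.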

[12] = BSK_3C_Proliferation: Cell Proliferation Assessment in the BioMAP Diversity Plus: 3C Assay (AID 2283006); settings: primary human endothelial cells (HUVEC);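 as to AC50: potency may reflect either rise or fall in cell number versus DMSO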
How it was run: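 Read-out is total protein by SRB absorbance at 560 nm, taken as a proxy for relative cell number. Primary human umbilical vein endothelium cultured below confluence was dosed for 48 h, TCA-fixed and SRB-stained; curves were fitted bidirectionally versus DMSO.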

[13] = biological target: human Peroxisome Proliferator-activated Receptor delta (PPARd), PPARD (gene 5467) (UniProt Q03181); experiment: ATG_PPARd_TRANS: Attagene TRANS-FACTORIAL HepG2 Assay for human Peroxisome Proliferator-activated Receptor delta (PPARd) (AID 2283002; active = hit-call score of the fitted dose curve at least 0.9, where 1 is the maximum)
Sequence of human Peroxisome Proliferator-activated Receptor delta (PPARd), PPARD (gene 5467) (Q03181 whole entry, looked up, the tested form may be a part): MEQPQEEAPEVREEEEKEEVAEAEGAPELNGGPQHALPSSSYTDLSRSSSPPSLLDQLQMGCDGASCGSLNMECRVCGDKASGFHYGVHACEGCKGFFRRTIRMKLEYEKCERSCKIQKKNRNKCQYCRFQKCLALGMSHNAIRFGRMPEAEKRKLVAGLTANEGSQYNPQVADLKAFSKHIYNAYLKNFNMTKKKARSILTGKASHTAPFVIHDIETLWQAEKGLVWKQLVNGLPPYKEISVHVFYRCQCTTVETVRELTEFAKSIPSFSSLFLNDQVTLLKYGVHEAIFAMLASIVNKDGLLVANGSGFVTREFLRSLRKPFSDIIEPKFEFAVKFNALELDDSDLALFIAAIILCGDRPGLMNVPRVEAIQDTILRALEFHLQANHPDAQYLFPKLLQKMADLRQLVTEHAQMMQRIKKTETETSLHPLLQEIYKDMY
How it was run: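 Transient HepG2 transfection (multiple GAL4-UAS RTUs, chimeric receptor-Gal4); 24 h dosing; total RNA → oligo(dT) RT → PCR → 6-FAM primer extension → HpaI cut → CE. Positive direction vs DMSO.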

[14] = biological target: Retinoic acid receptor alpha (Homo sapiens) (UniProt P10276); experiment: ATG_RARa_TRANS: Attagene TRANS-FACTORIAL HepG2 Assay for human Retinoic Acid Receptor alpha (RARa) (AID 2283005; active = hit-call score of the fitted dose curve at least 0.9, where 1 is the maximum)
Sequence of Retinoic acid receptor alpha (Homo sapiens) (P10276 whole entry, looked up, the tested form may be a part): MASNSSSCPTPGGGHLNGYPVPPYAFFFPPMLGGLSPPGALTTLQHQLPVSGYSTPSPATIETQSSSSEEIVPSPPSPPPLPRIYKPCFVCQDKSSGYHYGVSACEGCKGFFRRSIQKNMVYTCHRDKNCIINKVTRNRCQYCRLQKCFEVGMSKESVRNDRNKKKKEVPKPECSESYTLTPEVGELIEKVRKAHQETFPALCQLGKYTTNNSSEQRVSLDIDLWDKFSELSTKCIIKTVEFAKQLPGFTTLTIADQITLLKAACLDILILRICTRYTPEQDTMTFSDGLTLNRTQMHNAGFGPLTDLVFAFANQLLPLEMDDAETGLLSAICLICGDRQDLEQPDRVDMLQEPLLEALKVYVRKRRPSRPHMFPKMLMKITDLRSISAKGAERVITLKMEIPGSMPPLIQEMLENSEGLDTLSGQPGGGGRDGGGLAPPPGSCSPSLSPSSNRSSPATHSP
How it was run: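 Reporter transcripts, measured by RT-PCR with fluorescent labeling and capillary electrophoresis after 24 h dosing, reflect activity of an exogenous human RARa–GAL4 fusion in transiently transfected HepG2. Fitted for increase relative to DMSO.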

[15] = biological target: Peroxisome proliferator-activated receptor gamma (Homo sapiens) (UniProt P37231); experiment: ATG_PPARg_TRANS: Attagene TRANS-FACTORIAL HepG2 Assay for human Peroxisome Proliferator-activated Receptor-gamma (PPARg) (AID 2283007; active = hit-call score of the fitted dose curve at least 0.9, where 1 is the maximum)
Sequence of Peroxisome proliferator-activated receptor gamma (Homo sapiens) (P37231 whole entry, looked up): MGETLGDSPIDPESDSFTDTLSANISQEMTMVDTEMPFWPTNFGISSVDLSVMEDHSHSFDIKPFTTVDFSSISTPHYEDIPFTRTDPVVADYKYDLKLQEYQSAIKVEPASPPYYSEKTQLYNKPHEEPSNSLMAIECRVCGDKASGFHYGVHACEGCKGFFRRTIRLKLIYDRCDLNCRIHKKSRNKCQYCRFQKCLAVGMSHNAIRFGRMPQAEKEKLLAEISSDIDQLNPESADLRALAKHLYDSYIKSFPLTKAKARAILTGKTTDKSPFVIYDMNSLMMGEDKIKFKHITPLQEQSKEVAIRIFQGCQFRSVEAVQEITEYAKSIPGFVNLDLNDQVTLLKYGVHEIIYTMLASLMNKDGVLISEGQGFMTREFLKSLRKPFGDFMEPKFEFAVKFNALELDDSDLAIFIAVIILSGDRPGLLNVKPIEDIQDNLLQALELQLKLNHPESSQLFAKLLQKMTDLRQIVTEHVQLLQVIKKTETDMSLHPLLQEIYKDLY
How it was run: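 Multiplexed reporter transcription units in HepG2, 24 h dosing, reporter transcripts quantified by fluorescent RT-PCR and capillary electrophoresis. Increase over DMSO scored.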

[16] = biological target: human Retinoic Acid Receptor gamma (RARg), RARG (gene 5916) (UniProt P13631); experiment: ATG_RARg_TRANS: Attagene TRANS-FACTORIAL HepG2 Assay for human Retinoic Acid Receptor gamma (RARg) (AID 2283009; active = hit-call score of the fitted dose curve at least 0.9, where 1 is the maximum)
Sequence of human Retinoic Acid Receptor gamma (RARg), RARG (gene 5916) (P13631 whole entry, looked up): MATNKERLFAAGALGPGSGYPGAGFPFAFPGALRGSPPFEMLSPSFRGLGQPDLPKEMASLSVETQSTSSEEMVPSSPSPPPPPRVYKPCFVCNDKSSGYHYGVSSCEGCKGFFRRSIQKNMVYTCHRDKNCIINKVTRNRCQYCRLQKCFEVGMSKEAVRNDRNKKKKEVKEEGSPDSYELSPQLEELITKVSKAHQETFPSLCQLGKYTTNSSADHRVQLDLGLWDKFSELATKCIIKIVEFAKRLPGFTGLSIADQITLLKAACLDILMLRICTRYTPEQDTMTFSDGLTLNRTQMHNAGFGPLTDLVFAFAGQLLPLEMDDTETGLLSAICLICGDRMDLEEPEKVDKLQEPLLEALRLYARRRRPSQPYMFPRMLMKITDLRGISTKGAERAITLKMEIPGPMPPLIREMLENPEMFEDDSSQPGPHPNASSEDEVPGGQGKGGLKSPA
How it was run: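 Transient transfection of HepG2 with multi-reporter constructs, then 24 h chemical treatment. Total RNA isolated, reverse-transcribed, PCR-amplified, fluorescently labelled and resolved by capillary electrophoresis; activity scored as mRNA induction versus DMSO.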

[17] = biological target: Nuclear receptor subfamily 1 group I member 2 (Homo sapiens) (UniProt O75469); experiment: ATG_PXR_TRANS: Attagene TRANS-FACTORIAL HepG2 Assay for human Pregnane X Receptor (PXR) (AID 2283008; active = hit-call score of the fitted dose curve at least 0.9, where 1 is the maximum)
Sequence of Nuclear receptor subfamily 1 group I member 2 (Homo sapiens) (O75469 whole entry, looked up, the tested form may be a part): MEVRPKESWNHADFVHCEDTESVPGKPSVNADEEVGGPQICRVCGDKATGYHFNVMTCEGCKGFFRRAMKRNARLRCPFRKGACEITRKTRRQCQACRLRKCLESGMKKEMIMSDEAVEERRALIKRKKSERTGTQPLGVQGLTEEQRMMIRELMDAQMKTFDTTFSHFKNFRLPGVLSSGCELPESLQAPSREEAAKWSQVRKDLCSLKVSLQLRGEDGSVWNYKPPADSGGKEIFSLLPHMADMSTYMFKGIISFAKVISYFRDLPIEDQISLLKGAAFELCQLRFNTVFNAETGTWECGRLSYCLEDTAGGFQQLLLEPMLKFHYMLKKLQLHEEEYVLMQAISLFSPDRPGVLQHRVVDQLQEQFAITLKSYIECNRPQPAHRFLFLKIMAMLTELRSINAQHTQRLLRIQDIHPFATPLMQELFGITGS
How it was run: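 HepG2 cells transiently transfected with GAL4-UAS reporter units and PXR-Gal4 chimera, exposed 24 h. Reporter mRNA quantified by RT-PCR, fluorescent labelling, HpaI digestion and capillary electrophoresis; gain of signal vs DMSO.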

CCOCCOCCOCCO
outcome [1]: inactive
outcome [2]: inactive
outcome [3]: inactive
outcome [4]: inactive
outcome [5]: inactive
outcome [6]: inactive
outcome [7]: inactive
outcome [8]: inactive
outcome [9]: inactive
outcome [10]: inactive
outcome [11]: inactive
outcome [12]: inactive

CCOc1cccc(-n2cc(C(=O)N3CCN(c4cc(C(=O)O)c5ccccc5c4)CC3)nc2-c2ccc(C)cc2)c1
outcome [1]: inactive
outcome [2]: inactive
outcome [3]: inactive
AC50 [4]: 8.42 µM (active)
AC50 [5]: 25.4 µM (active)
outcome [6]: inactive
AC50 [7]: 28.7 µM (active)
AC50 [8]: 13.9 µM (active)
AC50 [9]: 27.9 µM (active)
AC50 [10]: 33.1 µM (active)
outcome [13]: inactive
AC50 [11]: 29.7 µM (active)
AC50 [12]: 13.5 µM (active)

CNCc1ccc(NC(=O)c2c[nH]c3c2C(=O)CCC3)cc1
outcome [1]: inactive
outcome [2]: inactive
outcome [3]: inactive
AC50 [4]: 56.6 µM (active)
outcome [5]: inactive
outcome [6]: inactive
outcome [7]: inactive
outcome [8]: inactive
outcome [9]: inactive
outcome [10]: inactive
outcome [13]: inactive
outcome [11]: inactive
outcome [14]: inactive
outcome [12]: inactive
outcome [15]: inactive
outcome [16]: inactive

CC(C)CC(C)(O)C#CC(C)(O)CC(C)C (stereo not given)
outcome [1]: inactive
outcome [2]: inactive
outcome [3]: inactive
outcome [4]: inactive
outcome [5]: inactive
outcome [6]: inactive
outcome [7]: inactive
outcome [8]: inactive
outcome [9]: inactive
outcome [10]: inactive
outcome [11]: inactive
outcome [12]: inactive
AC50 [17]: 11.9 µM (active)
outcome [16]: inactive
